# Sampled rows, rich in hits. Any-hit rate of the full collection: about 8.1%.
# KB-V1 cytotox = KB-V1 MDR subline cytotoxicity. KB-V1 MDR cells viability, CellTiter-Glo, 72 h. Potency, µM (series often up to 46.1 µM), most hits filed as cytotoxic. hit rate 3.4% among 400,000; further: on the % scale 0 is the no-effect control and ±100 the full control effect; nearly all actives have a fitted effect of over 60% in size
#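 KB-V1 MDR subline cells in DMEM (phenol-red free, 10% FBS) exposed to compounds in qHTS concentration series for 72 h at 37 degrees C. Viability read by CellTiter-Glo luminescence; concentration-effect curves fitted after normalization and correction.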
# KB-3-1 cytotox = kills parental KB-3-1 adenocarcinoma cells | Potency, µM (titrated, usually from 46.1 µM), actives largely listed as cytotoxic | hit rate 1.4% among 400,000 | KB-3-1 viability, CellTiter-Glo ATP luminescence, 72 h | AID 1347075; further: on the % scale 0 is the no-effect control and ±100 the full control effect; nearly all actives have a fitted effect of over 60% in size
#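 Here the drug-naive KB-3-1 line serves as comparator for MDR sub-line selectivity; cells received compound titrations, 72 h at 37 °C, then CellTiter-Glo readout.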
# SW480 rerep = induces DNA re-replication in SW480 colon adenocarcinoma cells; SW480 DNA re-replication, Hoechst DNA content imaging, 48 h; hit rate 1.8% among 340,000; AID 624297; Potency, µM (highest dose often 46.1 µM), for inactives: top-dose re-replication activation, usual class: activators; further: % of control where 0% means no effect; nearly all actives have a fitted effect of over 55% in size
#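 Per well, 250 cells were exposed to pinned compound for 48 hr. Nuclear DNA was visualised with Hoechst (40 min, 37 C) and total object intensity recorded by fluorescence scanning.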
# ELG1 DNA repair = inhibitors of ELG1-dependent DNA repair in HEK293T cells; hit rate 2.3% among 330,000; Potency, µM (highest dose often 46.1 µM), for the others: at the top dose activity change, negative = inhibition, hits mostly inhibitors; HEK293T ELG1-luciferase reporter, luminescence, 16 h; DNA damage induced by 5-fluorouridine; further: on the % scale 0 is the no-effect control and ±100 the full control effect; nearly all actives have a fitted effect of over 55% in size
#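 Cells (2,000 per well) received 5-fluorouridine plus test compound or DMSO and were incubated 16 hr at 37 °C, 5% CO2. Luciferase activity was read by luminescence 30 min after ONE-Glo addition; signal suppression marked inhibition of damage-induced ELG1 function.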
# MCF10A rereplic = DNA re-replication induction in MCF 10a cells. MCF 10A DNA re-replication, Hoechst nuclear intensity, 48 h. Potency, µM (series often up to 46.1 µM), inactives show at the top dose activity, positive = re-replication, most hits filed as activators. hit rate 2.9% among 350,000. AID 624296; further: % of control where 0% means no effect; nearly all actives have a fitted effect of over 50% in size
# The depositor's hits bear a star; i = inactive; ? = inconclusive; / = no result given; [ ] = remark or other dose. The call rests on the fitted dose curve; in most records, active means well fitted curve in the direction sought with a large enough effect; inconclusive means small, poorly fitted or top-dose-only effect, or another doubt; inactive means no such curve, though single readings can be large; an effect the other way counts as inactive or inconclusive. Potency means the concentration at half of the fitted maximal effect.
SMILES,KB-V1 cytotox,KB-3-1 cytotox,SW480 rerep,ELG1 DNA repair,MCF10A rereplic
COc1ccc(-n2nc(C(=O)NCC(=O)NCCC3=CCCCC3)c3ccccc3c2=O)cc1OC,i,i,?,9.2µM*,21%
Cc1ccc(NC(=O)CCl)c(C)c1,?,16µM*,?,?,?
CC1CCN2c3ccccc3CC3(C(=O)OC(C)(C)OC3=O)C2C1 (configuration not stated),i,i,/,/,/
c1ccc2c(CCNc3ncnc4nc[nH]c34)cccc2c1,i,18µM*,15%,23µM*,?
CC(=O)N1CCN(c2ccc(NC(=O)c3ccc4c(c3)OCCO4)cc2)CC1,i,i,3%,2%,6%
CC(C)(C)c1nc2c(s1)CCc1onc(-c3ccc(Cl)cc3)c1-2,i,i,-6%,6%,16%
CC[C@@]1(c2ccccc2)NC(=O)N(C)C1=O,/,/,1%,/,14%
COc1ccc(C(=O)N/N=C/c2ccc(OC)c(CSc3ccccn3)c2)cc1,i,i,-5%,?,14%
O=C(NC1CCCCCC1)C1CCC(CNS(=O)(=O)c2cccc3cccnc23)CC1 (configuration not stated),i,i,/,/,/
Cc1ccccc1-c1nc(S(=O)(=O)c2ccc(Cl)cc2)c(NCCN2CCOCC2)o1,i,i,?,-23%,21µM*
CC(=O)Oc1ccc(C23c4ccccc4C2(OC(C)=O)c2cc(OC(C)=O)ccc23)cc1 (configuration not stated),?,?,18µM*,/,5.2µM*
COc1ccc(CNC(=O)C(=O)NCCC2CCCCN2S(=O)(=O)c2ccccc2)cc1 (configuration not stated),i,i,-1%,?,10%
Cc1ccc(N2CCN(C(=O)CNS(=O)(=O)c3ccc(Br)s3)CC2C)cc1 (configuration not stated),2.3µM*,?,-6%,-30%,?
CC1(C)Cc2cccc(OCC(=O)NCCc3ccc(S(N)(=O)=O)cc3)c2O1,26µM*,i,-6%,2%,-4%
O=C(COC(=O)c1cc([N+](=O)[O-])ccc1NCc1ccccc1Cl)NCC(F)(F)F,i,i,0%,?,21µM*
O=c1n(-c2ccccc2)c(=O)n2n1CCCC2,i,i,16µM*,-3%,?
Cc1ccc2cc3cc(C(=O)N4CCN(c5cccc(C(F)(F)F)c5)CC4)sc3nc2c1,?,i,/,/,/
Cc1onc(-c2ccccc2)c1C(=O)OCCOc1ccc([N+](=O)[O-])cc1[N+](=O)[O-],?,i,-2%,15µM*,17%
C=CCc1ccc(OCCOc2cccc3ccc(C)nc23)c(OC)c1,?,?,?,6%,12µM*
COc1ccccc1N=c1oc2cc(O)ccc2cc1C(=O)NCC1CCCO1 (configuration not stated),i,i,13%,6.5µM*,7%
Cc1ccc(C)c(N2C(=N)S/C(=C\c3ccc(-c4ccccc4C(=O)O)o3)C2=O)c1,i,i,-19%,6%,18µM*
O=C(CCN1Cc2ccccc2C1)c1ccc2c(c1)OCCO2,i,i,13%,2%,-3%
COc1ccc(S(=O)(=O)Nc2ccc(Cc3ccncc3)cc2)cc1OC,?,?,-3%,-20%,10%
O=C(N/N=C/c1ccc(O)cc1)c1[nH]c2ccc(Br)cc2c1-c1ccccc1,i,7.3µM*,7.3µM*,-3%,?
FC(F)(F)c1cccc(Cn2nnnc2-c2cc(Cl)cc(Cl)c2)c1,i,i,-2%,1%,2%
SMILES,KB-V1 cytotox,KB-3-1 cytotox,SW480 rerep,ELG1 DNA repair,MCF10A rereplic
O=C(NCCN1CCOCC1)c1ccc(NC(=O)c2ccc(Br)o2)cc1,i,?,/,/,/
CC1CCC(C(=O)NC(C(=O)N2CCN(c3ccccn3)CC2)C(C)C)CC1 (configuration not stated),3.3µM*,i,4%,8%,7%
COc1ccc(OC)c(CN2C(=O)c3ccccc3C2c2nnnn2-c2ccc3c(c2)OCCO3)c1 (configuration not stated),i,4.6µM*,/,/,/
Clc1cccc(-c2cccc3nccn23)c1,i,i,/,/,/
Cc1cc(C)c(NC(=O)COC(=O)c2cccc3c2C(=O)c2ccccc2C3=O)c(C)c1,?,?,-6%,13µM*,?
C=Cc1ccc(Cn2c(C(=O)O)c(CNCc3ccc(F)cc3)c3ccc(C)cc32)cc1,i,7.3µM*,/,/,/
Cn1c(=O)n(C)c2cc([N+](=O)[O-])c(N3CCN(C(=O)c4ccccc4Br)CC3)cc21,i,i,-1%,?,1%
Cc1ccc(C)c(NC(=O)CN(C)C(=O)C2COc3ccccc3O2)c1 (configuration not stated),i,i,?,2%,1%
COc1cnc(-c2ccccn2)nc1N(C)C,21µM*,?,18µM*,?,13%
Cc1c(C(=O)NNC(=O)c2cccnc2)cccc1[N+](=O)[O-],i,i,-6%,11%,-7%
O=C(N/N=C/c1cc([N+](=O)[O-])ccc1Cl)c1cc(-c2ccccc2)nc2ccccc12,i,i,-2%,?,2%
CC(=O)Nc1ccc(S(=O)(=O)NCc2cc(=O)n(C)c(=O)n2C)cc1,i,i,22%,3%,?
COc1ccccc1NS(=O)(=O)c1cccc(C(=O)N2CCCCCCC2)c1,16µM*,i,-4%,-2%,0%
